CHO-K1 Ca antag: nonselective inhibitor or artifact in parental CHO-K1 cells; ATP-induced calcium, Fluo-8 fluorescence; inhibition, % at 3 µM; hit rate 0.6% among 360,000; AID 602250;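 active = inhibition above a per-plate cutoff, the plate's mean sample inhibition plus 3 SD, cut at about 24% in these data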
CHRM1 antagonist: human M1 muscarinic receptor antagonists, primary screen, CHO-K1 cells, Fluo-8 calcium fluorescence, 1536-well; Muscarinic acetylcholine receptor M1 (Homo sapiens), P11229; CHO-K1 hM1, ACh EC80 antagonist; inhibition, % at 3 µM; hit rate 1.3% among 360,000; AID 588852, 2011;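 active = percent inhibition above its own plate's cutoff, namely the mean of that plate's compound wells plus 3 SD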;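 note: peak over basal fluorescence ratio during 140 s after agonist addition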
Target sequence (P11229 whole entry, looked up): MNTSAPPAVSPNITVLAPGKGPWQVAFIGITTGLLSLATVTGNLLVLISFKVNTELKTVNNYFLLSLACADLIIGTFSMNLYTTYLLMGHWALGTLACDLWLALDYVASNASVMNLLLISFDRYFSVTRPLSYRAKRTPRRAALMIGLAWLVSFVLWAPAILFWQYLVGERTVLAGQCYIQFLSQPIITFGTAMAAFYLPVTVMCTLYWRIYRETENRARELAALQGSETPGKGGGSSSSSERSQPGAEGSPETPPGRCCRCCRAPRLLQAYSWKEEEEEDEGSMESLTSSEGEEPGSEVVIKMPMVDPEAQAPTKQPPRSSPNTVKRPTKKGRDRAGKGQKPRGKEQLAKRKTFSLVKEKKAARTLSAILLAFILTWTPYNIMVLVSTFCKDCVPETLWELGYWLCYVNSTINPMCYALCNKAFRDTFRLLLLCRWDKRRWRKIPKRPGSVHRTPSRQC
CHO-K1 Ca PAM: nonselective calcium activators in parental CHO-K1 cells, primary screen, counter-screen for M1 PAM project, cell-based, Fluo-8 calcium fluorescence, full deck, 1536-well; ATP EC20; 0% at ATP EC20, 100% at ATP max; AID 602247, 2012; hit rate 0.02% among 360,000; activation, % at 3 µM;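 active = activation above the run cutoff, the mean activation of all test compounds plus 3 SD, cut at about 40% in these data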;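 note: peak over basal fluorescence ratio in a 140 s read after ATP addition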
M1 ag: human M1 muscarinic receptor agonists, primary screen, Fluo-8 calcium fluorescence, CHO-K1 cells, HTS; CHO-K1 hM1, agonist mode; 0% DMSO, 100% acetylcholine EC100; activation, % at 3 µM; hit rate 0.33% among 360,000; AID 588814, 2011;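 active = activation above the run's mean compound activation plus 3 SD, cut at about 16% in these data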;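 note: peak over basal fluorescence ratio within a 140 s kinetic read after compound addition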
CHRM1 PAM: human M1 muscarinic receptor positive allosteric modulators, primary screen, CHO-K1 cells, Fluo-8 calcium fluorescence, 1536-well; Muscarinic acetylcholine receptor M1 (Homo sapiens), P11229; CHO-K1 hM1, ACh EC20; 0% = ACh EC20, 100% = maximal ACh; activation, % at 3 µM; hit rate 0.088% among 360,000; AID 588819, 2011; in the data active = activation above about 19%, passing the limit was not always enough
M1 ag parental: counter-screen for M1 agonists: effect in parental CHO-K1 cells. Fluo-8 calcium fluorescence; scaled to maximal ATP response, vehicle zero. activation, % at 3 µM. hit rate 0.48% among 360,000; in the data active = activation above about 15%;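 note: untransfected CHO-K1 host cells lacking M1 receptor as counterscreen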
Large screens that a line does not name were inactive. An excerpt weighted towards active compounds, which were near 2.3% of everything screened.

CN(CC(=O)Nc1ccccc1F)CC(=O)Nc1ccc(F)c(F)c1F	none
CC(C(=O)NCC1(c2ccccc2)CCCC1)N1CCOCC1 (stereo not given)	none
CC(=O)c1cc2ccccc2oc1=O	none
CC(=O)Nc1cccc(C(=O)OCC(=O)NC2CCCCCCC2)c1	M1 ag parental 15
COc1ccc(CCC(=O)Nc2ccc(S(=O)(=O)N3CCOCC3)cc2)cc1OC	none
CC(C)=CCN1CCN(Cc2nc(-c3ccccc3)cs2)CC1CCO (stereo not given)	CHRM1 antagonist 34
c1ccc(-c2csc3ncnc(NCCN4CCOCC4)c23)cc1	none
CCOC(=O)c1sc2nc(NC(=O)C3CC3)sc2c1C	none
CC(C)COC(=O)N1CCCCC1c1cc(C(=O)NCc2ccccc2)no1 (stereo not given)	none
O=C(c1ccc2n[nH]nc2c1)N1CCN(c2ccc(C(F)(F)F)cn2)CC1	none
O=C(C1CCCCCC1)N1CC[C@@H](N2CCC(O)CC2)[C@H](O)C1	none
Cc1nnc(NC(=O)c2ccc3ccccc3n2)s1	M1 ag parental 20.4
O=C(NCc1ccccn1)c1ccc(OC2CCN(Cc3ccccc3)CC2)cc1	none
Cn1c(CCC(=O)OCC(=O)Nc2ccc(Oc3ccccc3)cc2)nc(=O)c2ccccc21	CHRM1 antagonist 37.4
CC(C)n1c(=O)c2ccccc2n1CC(=O)N1CCOCC1	none (no result: CHRM1 antagonist, M1 ag, CHRM1 PAM)
OC(CN1CCOCC1)Cn1c(-c2cccc(Cl)c2)nc2ccccc21 (stereo not given)	CHO-K1 Ca antag 28
O=C(O)CN=C(NS(=O)(=O)c1ccccc1)c1ccccc1	none
CN(CC(=O)Nc1cccc(S(=O)(=O)N2CCCC2)c1)CC(=O)Nc1ccc(Cl)c(C(F)(F)F)c1	CHO-K1 Ca antag 32, CHRM1 antagonist 26
O=C(NNC(=O)c1ccc(-n2cncn2)c([N+](=O)[O-])c1)c1cccc(Cl)c1	CHO-K1 Ca antag 48
O=C(Nc1ccccc1)Nc1ccc2nnsc2c1	CHO-K1 Ca antag 25.4, CHRM1 antagonist 59.1, M1 ag parental 18.5
CCOc1ccc(CCNC(=O)COC(=O)c2oc3ccccc3c2COC)cc1OCC	none
COc1cc(/C=C2\SC(=S)N(Nc3ncc(C(F)(F)F)cc3Cl)C2=O)ccc1O	CHRM1 antagonist 30
O=C1[C@H]2[C@@H](c3ccc(F)cc3)N3C(=O)N(c4ccc(Br)cc4)C(=O)[C@@]3(Cc3ccccc3)[C@H]2C(=O)N1C1CCCCC1	none
CN1C(=O)c2cccc3c(S(N)(=O)=O)ccc1c23	M1 ag parental 16
CC1(c2ccc(Cl)cc2)NC(=O)N(CC(=O)Nc2cccnc2Cl)C1=O (stereo not given)	M1 ag 22, M1 ag parental 17
CC(CC(=O)Nc1ccc(S(=O)(=O)Nc2ncccn2)cc1)c1ccccc1 (stereo not given)	none
CN(C)CCNC(=O)c1ccc(COc2ccc(Cl)cc2Cl)cc1	CHRM1 antagonist 31
CCN(CC)C(=O)C1c2ccccc2Oc2ccccc21	M1 ag 18, M1 ag parental 27
CN(C)c1ccc(-c2nn3c(C4CCCCC4)nnc3s2)cc1	CHO-K1 Ca antag 29.6
CCCc1cc(C(=O)OCC(=O)N(CCC)c2c(N)n(Cc3ccccc3)c(=O)[nH]c2=O)sc1C	none
O=C(Nc1cc(S(=O)(=O)N2CCOCC2)ccc1N1CCOCC1)c1cccs1	none
CN(C)CC/C=C1/c2ccccc2Sc2c(O)cc(Cl)cc21	CHRM1 antagonist 96.6
COc1ccccc1C(=O)Nc1sc(C(=O)N2CCCC2)c(C)c1C#N	none
CCOCC(=O)N1CCCC(C(=O)OCC)C1 (stereo not given)	CHRM1 antagonist 101.1
